# Screening data from PubChem BioAssay.
# DT40 TDP1 no CPT: qHTS for Inhibitors of human tyrosyl-DNA phosphodiesterase 1 (TDP1): qHTS in cells in absence of CPT. DT40 Tdp1-/- hTDP1 cells, no CPT, ATP luminescence, 48 h. 420,000 tested, 15% active. Potency, µM (top dose mostly 46.2 µM), inactives show at the highest dose activity change, negative = growth inhibition, actives largely listed as inhibitors; note: % is set by controls: 0 for no effect and ±100 for the full control effect; nearly all actives have a fitted effect of over 55% in size
#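 Growth kinetics read by CellTiter-Glo luminescence after ≥48 hr at 37 °C. Cells: DT40 Tdp1-/- stably carrying human TDP1, 400 per well, compound exposure in the absence of CPT (DMSO vehicle).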
# TDP1 cell CPT: DT40-hTDP1 cell growth loss with CPT; Potency, µM (series often up to 46.2 µM), for the others: at the highest dose activity change, negative = growth inhibition, actives largely listed as inhibitors; AID 686979; 420,000 tested, 12% active; chicken DT40 Tdp1-/-;hTDP1 cells + 20 nM CPT, ATP luminescence, 48 h; note: % is set by controls: 0 for no effect and ±100 for the full control effect; nearly all actives have a fitted effect of over 55% in size
#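 Cell growth measured by CellTiter-Glo luminescence after a minimum 48 h, 37 C compound exposure with 20 nM CPT in Tdp1-knockout DT40 cells stably expressing hTDP1, seeded 400/well; qHTS titration format.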
# TDP1 inh: TDP1 (human) enzyme inhibition. Potency, µM (doses to about 130 µM), for the others: at the top dose activity change, negative = inhibition, most hits filed as inhibitors. Q9NUW8. 350,000 tested, 0.28% active. recombinant TDP1, AlphaScreen DNA substrate cleavage; note: % is set by controls: 0 for no effect and ±100 for the full control effect; nearly all actives have a fitted effect of over 40% in size
#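 Recombinant E. coli-expressed Tdp1 (1 nM) preincubated with compound 15 min at RT, then 5'-biotin/3'-phosphotyrosine-FITC DNA substrate (15 nM) added for 5 min. AlphaScreen beads (10 ug/ml) added, 10 min RT; tyrosine-FITC cleavage read as signal loss.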
# ClpP mod: qHTS Assay for Activators of ClpP; purified B. subtilis ClpP, FRET peptide cleavage, 20 min; Potency, µM (top dose mostly 57.5 µM), for the others: top-dose activity change, negative = active; ATP-dependent Clp protease proteolytic subunit (Bacillus subtilis (strain 168)), P80244; 340,000 tested, 1.9% active; active = well fitted falling curve with a large enough effect; inconclusive = small, poorly fitted or top-dose-only effect; inactive = no such curve, though single readings can be large or run the other way; note: the source files actives as falling curves though it sought activators and does not explain the sign; nearly all actives have a fitted effect of over 65% in size
# Target sequence (P80244 whole entry, looked up): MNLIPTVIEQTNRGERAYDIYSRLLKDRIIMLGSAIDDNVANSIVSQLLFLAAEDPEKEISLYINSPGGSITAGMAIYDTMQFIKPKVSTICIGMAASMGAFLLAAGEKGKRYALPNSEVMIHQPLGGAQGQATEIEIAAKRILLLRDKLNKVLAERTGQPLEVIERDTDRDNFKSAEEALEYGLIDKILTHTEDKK
#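 Buffer: 100 mM Tris/HCl pH8, 100 mM KCl, 0.05% low protease BSA, 2.5% glycerol, 0.01% Tween-20. ClpP 10 microg/mL final; 20 min RT; delta FRET normalized to ADEP and DMSO controls.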
# Starred values were filed as active, the others as inactive; ? = inconclusive; / = not tested or not shown; [ ] = another dose, or the depositor's remark. Hits are enriched below; roughly 17% of the tested compounds scored in any of these assays. Unless noted, calls come from the whole dose curve; as a rule, active = well fitted curve in the direction sought with a large enough effect; inconclusive = small, poorly fitted or top-dose-only effect, or another doubt; inactive = no such curve, though single readings can be large; an effect the other way counts as inactive or inconclusive. Potency is the fitted concentration of half-maximal effect.
SMILES,DT40 TDP1 no CPT,TDP1 cell CPT,TDP1 inh,ClpP mod
Cc1ccc(NC(=O)c2cccc3c2C(=O)N(C2CCCCC2)C3)cc1,20.6µM*,?,-3.1%,-5.4%
CCOC(=O)c1ccccc1NC(=O)N[C@@H](C)C(=O)OC,-13.0%,-15.8%,2.0%,20µM*
COc1cc2ccccc2cc1C(=O)OCc1nc2ccsc2c(=O)[nH]1,?,5.8µM*,0.6%,4.4%
CC(=O)Nc1cccc(-c2ccnc3c2CC(C(=O)Nc2ccc(Cl)cc2)O3)c1 (stereo not drawn),16.4µM*,16.4µM*,/,-4.8%
COc1ccc(CNCc2ccc3c(c2)n(C)c(=O)n3C)cc1,?,?,3.6%,0.3%
CCN(C(=O)c1cc2c(C)nc3ccccc3c2o1)c1cc(Cl)ccc1OC,4.61µM*,5.17µM*,6.5%,/
CC(C)C[C@]1(c2ccccc2)ON(c2ccccc2C(F)(F)F)C1=O,-14.0%,?,-15.4%,-3.4%
O=C(O)CSc1nc2ccc(Cl)cc2[nH]1,-9.7%,-18.8%,4.2%,25.1µM*
S=c1[nH]nc(-c2ccccc2)n1/N=C/c1ccc(-c2ccccc2Cl)o1,13µM*,?,0.0%,2.4%
CCC(=O)C1=C(c2ccccc2)N(C(=O)CC)n2c(nnc2C2CCCCC2)S1,-2.5%,8.9%,0.0%,-2.0%
O=C(Nc1ccccc1F)C(Cc1ccccc1)N1Cc2ccccc2C1=O (stereo not drawn),-15.6%,-4.7%,-1.2%,-1.5%
Cc1ccc(Nc2nc(N)nc(CN3CCN(Cc4ccc5c(c4)OCO5)CC3)n2)cc1,18.4µM*,18.4µM*,5.7%,-0.5%
Cn1c(SCC(=O)c2ccc3c(c2)Cc2ccccc2-3)nnc1-c1cccc(N)c1,?,?,-2.3%,-2.9%
CC(CN1CCOCC1)OC(=O)c1ccccc1 (stereo not drawn),-7.0%,18.4%,-2.4%,-7.0%
Cc1cccc(C)c1NC(=O)C1(C)CN(S(C)(=O)=O)CC(=O)N1CCc1ccccc1F (stereo not drawn),12.8%,8.2%,/,-3.4%
O=C(Nc1ccccc1)C1=C[C@H](C2CCCCC2)C[C@H](OCc2ccc(CO)cc2)O1,?,?,3.8%,-0.7%
Cc1ccc(NC(=O)c2ccc(F)c(S(=O)(=O)N3CCc4ccccc4C3)c2)cc1F,23.1µM*,?,5.2%,-21.5%
Cn1ccc2c(N3CCCCCCC3)cc3c(c21)C1CCC3O1 (stereo not drawn),20.6µM*,?,/,-9.7%
Cc1nn(-c2ccc(F)cc2)c(Cl)c1/C=N/NC(=O)c1cccs1,?,?,79.4µM*,14.6%
C[C@@H]1CN([C@@H](C)CO)C(=O)CCCn2cc(nn2)CO[C@H]1CN(C)S(=O)(=O)c1cccs1,-9.7%,3.1%,/,-1.8%
CC1=C(C(=O)N(C(C)C)C(C)C)CC(CC(=O)NC(c2ccccc2)c2ccccc2)C(=O)N1CCCN1CCCC1=O (stereo not drawn),-19.2%,-14.2%,/,2.5%
CC(=O)Oc1ccc(N(C(C)=O)S(=O)(=O)c2cccs2)c2ccccc12,?,11.6µM*,-3.0%,-1.4%
CCN(CC)C(=S)NC(=O)c1ccc(OC)c(Br)c1,?,?,8.1%,0.3%
O=C(COc1ccc(Cl)cc1)NCCc1csc(-c2ccc(F)cc2)n1,14.6µM*,16.4µM*,5.3%,4.4%
CCOc1ccc(OCC)c(NC(=O)CN(c2ccc(C)cc2)S(=O)(=O)c2c(C)noc2C)c1,23.1µM*,?,2.0%,1.2%
SMILES,DT40 TDP1 no CPT,TDP1 cell CPT,TDP1 inh,ClpP mod
COc1cccc(/C=C2/Sc3ccc(C(=O)NCCCN4CCCC4)cc3NC2=O)c1,20.6µM*,18.4µM*,5.9%,2.6%
O=C(Cc1ccc(Cl)cc1)Nc1ccc(N2CCN(C(=O)c3ccco3)CC2)c(Cl)c1,23.1µM*,14.6µM*,4.4%,-0.7%
COc1cccc(N2CCN(C(=O)CN3C(=O)NC4(CCCC4)C3=O)CC2)c1,-20.0%,-11.0%,6.3%,0.9%
O=C(Nc1cccc(F)c1)C1CCCN1S(=O)(=O)c1cccc2cccnc12 (stereo not drawn),?,18.4µM*,-1.3%,-1.3%
Cc1ccc(C2CC(=O)Nc3cc4c(cc32)OCCO4)cc1Br (stereo not drawn),16.4µM*,18.4µM*,5.0%,-1.1%
O=C(C[C@H]1C/C=C\C[C@@H](Cc2ccc(F)cc2)C(=O)O[C@H](c2ccccc2)CNC1=O)N[C@@H](CO)Cc1ccccc1,?,-21.6%,-1.1%,-0.4%
CCn1c(C)nc2cc(NC(=O)Nc3cccc(C(C)=O)c3)ccc21,?,?,/,-2.1%
Oc1ccc2ccccc2c1CNc1ccc(Br)cn1,-19.1%,-27.6%,-1.8%,-2.0%
Cc1cc(NC(=O)c2cc(-c3ccco3)on2)nn1Cc1ccc(Cl)cc1,25.9µM*,20.6µM*,8.6%,390.5%
O=C(c1ccc(F)cc1)N1CCC(C(=O)N2CCN(c3ncccn3)CC2)CC1,-1.8%,7.9%,-0.7%,?
CCC(C)[C@H]1CNC(=S)N1CCC12CC3CC(CC(C3)C1)C2 (stereo partly drawn),14.6µM*,16.4µM*,1.2%,0.4%
CN1CCN(C(=O)c2cnn3c2NC(c2ccccc2)CC3C(F)(F)F)CC1 (stereo not drawn),12.3%,10.8%,-8.6%,/
CCOc1ccccc1CNC(=O)Cn1ccc2cc(S(=O)(=O)N3CCCC3)ccc21,23.1µM*,18.4µM*,2.3%,/
CCOC(=O)/C=C(\C)Sc1cc(=O)oc2ccccc12,20.6µM*,23.1µM*,4.7%,-1.5%
COc1ccc(-n2nc(C(=O)NCC(=O)Nc3cc(OC)c(OC)c(OC)c3)c3ccccc3c2=O)cc1OC,?,4.2%,0.9%,/
CCOc1cc(S(=O)(=O)N2CC=C(c3ccc(F)cc3)CC2)c(OCC)cc1-n1cnnn1,10.3µM*,14.6µM*,1.0%,?
Cn1c(=O)c2cc(NC(=S)NC3CCCCC3)ccc2n1-c1ccccc1,?,?,/,5.0%
CCOC(=O)N1CCN(Cc2nc3cc(NC(=O)C(C)C)ccc3n2C)CC1,-12.2%,-1.9%,/,-0.5%
Cn1/c(=N\NC(=O)c2ccccc2Cl)sc2ccccc21,-9.0%,2.2%,3.6%,/
CCCS(=O)(=O)NC(=O)C1(C)CCCN(C(=O)c2ccc(C#N)cc2)C1 (stereo not drawn),-2.3%,-0.4%,/,1.2%
Cc1cc(C)cc(OCC(=O)NNC(=O)c2ccccn2)c1,6.51µM*,9.2µM*,-3.3%[56.1 µM],0.3%
